# According to PubChem BioAssay:
# Inconclusive results are not listed. The source made the active and inactive calls.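 How the source made its calls, unless noted: active means normalized viability below 100% at a tested concentration; inactive means the rest.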
# How the values were obtained:
# [1] = growth inhibition of DIPG glioma cells, dose response, cell-based, SU-DIPG-XVII, MIPE5.0, CellTiter-Glo, qHTS (AID 1347060; cut-off not given, nearly all actives have AC50 up to about 26 µM;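 on AC50: cells exposed to compound for 48 hours before viability readout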); settings: SU-DIPG-XVII viability, CellTiter-Glo ATP luminescence
# [2] = growth inhibition of DIPG glioma cells, dose response, cell-based, SU-DIPG-XIII, MIPE5.0, CellTiter-Glo, qHTS (AID 1347064; cut-off not given, nearly all actives have AC50 up to about 23 µM;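 on AC50: cells exposed to compound for 48 hours before the viability read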); settings: SU-DIPG-XIII viability, CellTiter-Glo ATP luminescence
# [3] = viability loss in pontine glioma line – cell-based, SU-DIPG-XXV, MIPE5.0, CellTiter-Glo, qHTS, dose response (AID 1347065; cut-off not given, nearly all actives have AC50 up to about 26 µM;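 further: cells exposed to compound for 48 hours before ATP readout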); settings: CellTiter-Glo ATP luminescence
# [4] = SU-DIPG-VI glioma cell viability, MIPE4.0 library, CellTiter-Glo luminescence, qHTS (AID 1347066; cut-off not given, nearly all actives have AC50 up to about 30 µM;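 further: cells exposed to compound for 48 hours before readout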); settings: CellTiter-Glo ATP luminescence
# [5] = JHH-DIPG-1 glioma cell viability, MIPE5.0 library, CellTiter-Glo luminescence, qHTS (AID 1347067; cut-off not given, nearly all actives have AC50 up to about 26 µM;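 further: cells exposed to compound for 48 hours before readout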); settings: JHH-DIPG-1 glioma viability, CellTiter-Glo ATP luminescence
# [6] = SU-DIPG-XXV glioma cell viability, MIPE5.0 library, qHTS (AID 1347068; cut-off not given, nearly all actives have IC50 up to about 30 µM)
# [7] = sensitizers of A549 cells to miR-34 induction, primary screen, imaging, A549 dox-inducible miR-34, nuclei and caspase counts (AID 1347080;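 active means compounds whose cell count with miR-34 switched on is under 0.7 times the count with it off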); settings: A549 miR-34 inducible, Hoechst nuclei count, 48 h
# [8] = survival rescue of mitochondrial mutant cells in low glucose, primary screen, MELAS cybrids, Rieske KO mouse fibroblasts, CellTiter-Glo (AID 1508586;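 active means mean z-score across replicates of 1.96 or higher in either the MELAS or the Rieske mutant cell line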;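 further: z relative to plate mean and SD of compound and empty wells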)
# [9] = modifiers of HSF1 nuclear foci, imaging, Selleck Cancer Library (AID 1347162; in the data active means plate-normalised HSF1 focus index below about 0.46); settings: human cells, at 10 µM; SSMD: measured here: HSF1 foci SSMD mean; cell count: measured here: cell number; plate-normalised HSF1 focus index: stronger effect = lower value
# [10] = ovarian cancer cell viability with rucaparib, profiling panel, oncology-focused library, rucaparib conditional (AID 1508598); settings: patient-derived ovarian cancer cells, CellTiter-Glo viability, 144 h, stronger effect = lower value
# [11] = stronger effect = lower value, cell number ratio, induced over uninduced
# [12] = measured here: relative caspase fold change +Dox/-Dox
# [13] = measured here: total cells with miR-34 induction, stronger effect = lower value
# [14] = measured here: total cells without miR-34 induction
# [15] = MELAS cybrid survival, CellTiter-Glo 48 h, stronger effect = higher value
# [16] = Rieske KO mouse fibroblast survival, CellTiter-Glo 72 h
# [17] = at 0.000305 µM, OCI-C5x cells, with rucaparib 10 µM, 100% = cells with rucaparib alone
# [18] = at 0.000305 µM, OCI-C5x cells, without rucaparib
# [19] = at 0.000305 µM, OCI-P5x cells, with rucaparib 20 µM, 100% = cells with rucaparib alone
# [20] = at 0.000305 µM, OCI-P5x cells, without rucaparib
# [21] = at 0.00122 µM, OCI-C5x cells, with rucaparib 10 µM, 100% = cells with rucaparib alone
# [22] = at 0.00122 µM, OCI-C5x cells, without rucaparib
# [23] = at 0.00122 µM, OCI-P5x cells, with rucaparib 20 µM, 100% = cells with rucaparib alone
# [24] = at 0.00122 µM, OCI-P5x cells, without rucaparib
# [25] = at 0.00488 µM, OCI-C5x cells, with rucaparib 10 µM, 100% = cells with rucaparib alone
# [26] = at 0.00488 µM, OCI-C5x cells, without rucaparib
# [27] = at 0.00488 µM, OCI-P5x cells, with rucaparib 20 µM, 100% = cells with rucaparib alone
# [28] = at 0.00488 µM, OCI-P5x cells, without rucaparib
# [29] = at 0.0195 µM, OCI-C5x cells, with rucaparib 10 µM, 100% = cells with rucaparib alone
# [30] = at 0.0195 µM, OCI-C5x cells, without rucaparib
# [31] = at 0.0195 µM, OCI-P5x cells, with rucaparib 20 µM, 100% = cells with rucaparib alone
# [32] = at 0.0195 µM, OCI-P5x cells, without rucaparib
# [33] = at 0.0781 µM, OCI-C5x cells, with rucaparib 10 µM, 100% = cells with rucaparib alone
# [34] = at 0.0781 µM, OCI-C5x cells, without rucaparib
# [35] = at 0.0781 µM, OCI-P5x cells, with rucaparib 20 µM, 100% = cells with rucaparib alone
# [36] = at 0.0781 µM, OCI-P5x cells, without rucaparib
# [37] = at 0.313 µM, OCI-C5x cells, with rucaparib 10 µM, 100% = cells with rucaparib alone
# [38] = at 0.313 µM, OCI-C5x cells, without rucaparib
# [39] = at 0.313 µM, OCI-P5x cells, with rucaparib 20 µM, 100% = cells with rucaparib alone
# [40] = at 0.313 µM, OCI-P5x cells, without rucaparib
# [41] = at 1.25 µM, OCI-C5x cells, with rucaparib 10 µM, 100% = cells with rucaparib alone
# [42] = at 1.25 µM, OCI-C5x cells, without rucaparib
# [43] = at 1.25 µM, OCI-P5x cells, with rucaparib 20 µM, 100% = cells with rucaparib alone
# [44] = at 1.25 µM, OCI-P5x cells, without rucaparib
# [45] = at 5 µM, OCI-C5x cells, with rucaparib 10 µM, 100% = cells with rucaparib alone
# [46] = at 5 µM, OCI-C5x cells, without rucaparib
# [47] = at 5 µM, OCI-P5x cells, with rucaparib 20 µM, 100% = cells with rucaparib alone
# [48] = at 5 µM, OCI-P5x cells, without rucaparib
compound,measurement,setting,value
O=C(O)CCCCC(CCSCc1ccccc1)SCc1ccccc1 (centres undefined),outcome,[1],inactive
same,outcome,[2],inactive
same,outcome,[3],inactive
same,outcome,[4],inactive
same,outcome,[5],inactive
same,outcome,[6],inactive
same,fold change,[7]; [11],0.896 (inactive)
same,fold change,[7]; [12],0.838
same,cell count,[7]; [13],9470
same,cell count,[7]; [14],10600
same,z-score,[8]; [15],-0.291 (inactive)
same,z-score,[8]; [16],0.614
COc1ccc(S(=O)(=O)NCc2ccc(C(=O)NCCc3ccc(Cl)cn3)cc2)cc1,outcome,[1],inactive
same,outcome,[2],inactive
same,outcome,[3],inactive
same,outcome,[5],inactive
CCCCNc1ncc(-c2ccc(CN3CCOCC3)cn2)c(NC2CCC(O)CC2)n1 (centres undefined),AC50,[1],2.57 µM (active)
same,outcome,[2],inactive
same,AC50,[3],1.82 µM (active)
NC(=O)C1CCCc2c1[nH]c1ccc(Cl)cc21 (centres undefined),outcome,[1],inactive
same,outcome,[2],inactive
same,outcome,[3],inactive
same,outcome,[4],inactive
same,outcome,[5],inactive
same,outcome,[6],inactive
same,fold change,[7]; [11],1.01 (inactive)
same,fold change,[7]; [12],0.695
same,cell count,[7]; [13],7360
same,cell count,[7]; [14],7260
same,SSMD,[9],1.46
same,cell count,[9],6830
same,plate-normalised HSF1 focus index,[9],1.08 (inactive)
same,z-score,[8]; [15],-0.456 (inactive)
same,z-score,[8]; [16],-0.725
same,viability,[10]; [17],114% (inactive)
same,viability,[10]; [18],113% (inactive)
same,viability,[10]; [19],92.1% (active)
same,viability,[10]; [20],96.9% (active)
same,viability,[10]; [21],118% (inactive)
same,viability,[10]; [22],119% (inactive)
same,viability,[10]; [23],109% (inactive)
same,viability,[10]; [24],101% (inactive)
same,viability,[10]; [25],117% (inactive)
same,viability,[10]; [26],114% (inactive)
same,viability,[10]; [27],105% (inactive)
same,viability,[10]; [28],111% (inactive)
same,viability,[10]; [29],106% (inactive)
same,viability,[10]; [30],115% (inactive)
same,viability,[10]; [31],109% (inactive)
same,viability,[10]; [32],116% (inactive)
same,viability,[10]; [33],113% (inactive)
same,viability,[10]; [34],112% (inactive)
same,viability,[10]; [35],105% (inactive)
same,viability,[10]; [36],117% (inactive)
same,viability,[10]; [37],112% (inactive)
same,viability,[10]; [38],124% (inactive)
same,viability,[10]; [39],105% (inactive)
same,viability,[10]; [40],120% (inactive)
same,viability,[10]; [41],109% (inactive)
same,viability,[10]; [42],118% (inactive)
same,viability,[10]; [43],107% (inactive)
same,viability,[10]; [44],120% (inactive)
same,viability,[10]; [45],100% (active)
same,viability,[10]; [46],124% (inactive)
same,viability,[10]; [47],95% (active)
same,viability,[10]; [48],114% (inactive)
OC1CCC(Nc2ncc3nc(Nc4c(F)cc(F)cc4F)n([C@@H]4CCOC4)c3n2)CC1 (some centres undefined),outcome,[1],inactive
same,outcome,[2],inactive
same,outcome,[3],inactive
same,outcome,[4],inactive
same,outcome,[5],inactive
same,outcome,[6],inactive
O=C(/C=C\n1cnc(-c2cc(C(F)(F)F)cc(C(F)(F)F)c2)n1)N1CC(F)(F)C1,AC50,[1],1.18 µM (active)
same,AC50,[2],2.63 µM (active)
same,AC50,[3],13.2 µM (active)
same,AC50,[5],9.34 µM (active)
Cc1cc(-c2ccc(CC(=O)Nc3ccc(-c4cccnc4)cc3)cc2)ccn1,outcome,[1],inactive
same,outcome,[2],inactive
same,outcome,[3],inactive
same,outcome,[4],inactive
same,outcome,[5],inactive
same,outcome,[6],inactive
same,fold change,[7]; [11],0.957 (inactive)
same,fold change,[7]; [12],0.839
same,cell count,[7]; [13],7810
same,cell count,[7]; [14],8160
same,z-score,[8]; [15],-0.327 (inactive)
same,z-score,[8]; [16],-0.153
COc1cc(OC)cc(N(CCNC(C)C)c2ccc3ncc(-c4cnn(C)c4)nc3c2)c1,AC50,[1],0.0661 µM (active)
same,AC50,[2],0.0661 µM (active)
same,AC50,[3],0.0833 µM (active)
CCc1nc(C(N)=O)c(Nc2ccc(N3CCC(N4CCN(C)CC4)CC3)c(OC)c2)nc1NC1CCOCC1,AC50,[1],2.35 µM (active)
same,AC50,[2],1.18 µM (active)
same,AC50,[3],0.833 µM (active)
same,AC50,[5],0.934 µM (active)
COCCOc1nc(-c2ccc(Cl)c(Cl)c2)n(-c2ccc(NC(=O)CCl)cc2)n1,AC50,[1],1.32 µM (active)
same,AC50,[2],2.63 µM (active)
same,AC50,[3],2.95 µM (active)
same,outcome,[4],inactive
same,AC50,[5],2.63 µM (active)
same,outcome,[6],inactive
same,fold change,[7]; [11],1.14 (inactive)
same,fold change,[7]; [12],0.519
same,cell count,[7]; [13],3760
same,cell count,[7]; [14],3290
same,z-score,[8]; [15],-0.782 (inactive)
same,z-score,[8]; [16],-7.88
same,viability,[10]; [17],125% (inactive)
same,viability,[10]; [18],115% (inactive)
same,viability,[10]; [19],104% (inactive)
same,viability,[10]; [20],105% (inactive)
same,viability,[10]; [21],131% (inactive)
same,viability,[10]; [22],104% (inactive)
same,viability,[10]; [23],93.4% (active)
same,viability,[10]; [24],103% (inactive)
same,viability,[10]; [25],131% (inactive)
same,viability,[10]; [26],113% (inactive)
same,viability,[10]; [27],105% (inactive)
same,viability,[10]; [28],99.8% (active)
same,viability,[10]; [29],114% (inactive)
same,viability,[10]; [30],106% (inactive)
same,viability,[10]; [31],103% (inactive)
same,viability,[10]; [32],100% (inactive)
same,viability,[10]; [33],125% (inactive)
same,viability,[10]; [34],111% (inactive)
same,viability,[10]; [35],95.6% (active)
same,viability,[10]; [36],97.3% (active)
same,viability,[10]; [37],124% (inactive)
same,viability,[10]; [38],112% (inactive)
same,viability,[10]; [39],96.8% (active)
same,viability,[10]; [40],90.6% (active)
same,viability,[10]; [41],97.1% (active)
same,viability,[10]; [42],112% (inactive)
same,viability,[10]; [43],86.3% (active)
same,viability,[10]; [44],86.9% (active)
same,viability,[10]; [45],2.67% (active)
same,viability,[10]; [46],92.5% (active)
same,viability,[10]; [47],1.14% (active)
same,viability,[10]; [48],6.27% (active)
